About 13,000 (27%) of roughly 48,000 compounds showed an effect of 50% or more. This is one part of the list.
test system: Wolbachia pipientis; assay: Anti-Wolbachia Cell-Based Screen; assay type: functional; set-up: scale not given: in the data most compounds retested in dose-response had high values; conditions: 5 µM

First: O=C(O)[C@@H]1CN(C2CCCCC2)C[C@H]1C1CC1
Second: O=C(CCc1ccccc1Br)N1CC(S(=O)(=O)C2CCCCC2)C1
The “Percent Effect” value of the first is higher: 8.818% for the first, 3.843% for the second.

Compared with `CCS(=O)(=O)N1CCC(CSc2ccccc2)C1` (stereo not given), `CS(=O)(=O)N1CCC(CSc2ccccc2)C1` (stereo not given) is higher in “Percent Effect” value: -7.795% for the first, 7.413% for the second.

First: CNC(=O)C(C)(C)N1CCC[C@H]1C(=O)NCCN1CCOCC1
Second: CCN(CC)S(=O)(=O)N1CCCC1C(=O)N1CCSCC1 (stereo not given)
The “Percent Effect” value of the first is lower: 8.557% for the first, 22.8% for the second.

Going from `CCc1ccc(C(=O)N2CCCn3nnc(Cn4cccn4)c3C2)cc1` to `COCc1nnn2c1CN(C(=O)c1c[nH]cn1)CCC2`, the “Percent Effect” value falls from 1.938% to -0.6058%.

Compared with `CC(=O)NCc1nnn2c1CN(c1ncc(C)cn1)CCC2`, `CC(=O)NCc1nnn2c1CN(c1ncccn1)CCC2` is lower in “Percent Effect” value: 101.7% for the first, 96.74% for the second.

First: CCS(=O)(=O)N1CCCn2nnc(CNC(C)=O)c2C1
Second: O=C(O)C(F)(F)F.OCCOCc1nnn2c1CN(c1ncccn1)CCC2
The “Percent Effect” value of the first is higher: 115.8439% for the first, 8.15% for the second.

Going from `O=C(O)C(F)(F)F.c1ccc(OCc2nnn3c2CN(c2ncccn2)CCC3)nc1` to `O=C(NCc1cnc2n1CCN(Cc1cccs1)C2)c1ccno1.O=C(O)C(F)(F)F`, the “Percent Effect” value falls from -15.4% to -34.76%.

First: COc1cccc(-c2noc(-c3ccc(NCC(C)C)nc3)n2)c1OC
Second: COCc1cc(N2CCc3onc(-c4cccc(OC)c4)c3C2)ncn1
The “Percent Effect” value of the first is lower: -21.63% for the first, -6.434% for the second.

First: CCN1CCC(c2nnc(CN3CCCC3)n2C2CC2)CC1
Second: CC(=O)N1CCC(CN2CCN(Cc3nccn3C)C(C)C2)CC1 (stereo not given)
The “Percent Effect” value of the first is higher: -1.245% for the first, -3.409% for the second.

Compared with `Cc1cc(N(C)C)nc(C2(C)CCNCC2)n1`, `Cc1cc(N(C)C)nc(C2(C)CCCNC2)n1` (stereo not given) is higher in “Percent Effect” value: 87.74% for the first, 102.5% for the second.

Going from `Cc1cnn(C2CN(c3nc(C)cc(N(C)C)n3)C2)c1` to `Cc1cc(N(C)C)nc(N2CCn3c(C)nnc3C2)n1`, the “Percent Effect” value rises from -14.5% to -0.4749%.

Going from `Cc1nc(N(C)C)cc(C2(C)CCNCC2)n1` to `Cc1n[nH]c(C)c1-c1nccnc1CC1CCNC1` (stereo not given), the “Percent Effect” value falls from 111% to 100.9%.

First: CN(Cc1ccc2nsnc2c1)C(=O)CCc1cc2n(n1)CCCNC2
Second: CN(Cc1ccc(F)cc1)C(=O)CN1CCOC(Cn2cncn2)C1 (stereo not given)
The “Percent Effect” value of the first is lower: -10.43% for the first, -5.304% for the second.

First: COCc1cc(N(C)Cc2ccccn2)nc(C(C)(C)C)n1
Second: COc1cc(NCC(c2ccccn2)N(C)C)ncn1 (stereo not given)
The “Percent Effect” value of the first is lower: -4.697% for the first, 0.2576% for the second.

Going from `O=C(COc1ccccc1N1CCCC1)N1CCN[C@H]2CS(=O)(=O)C[C@H]21` to `CS(=O)(=O)N1CC(c2nc[nH]n2)c2cc(C(=O)NC3CCCC3)ccc21` (stereo not given), the “Percent Effect” value rises from -3.795% to 0.6803%.

First: Cc1noc(CNc2ccc(OC(F)F)cc2OC(F)F)n1
Second: COc1ccc(Cl)cc1C(=O)N(C)Cc1cc(C)on1
The “Percent Effect” value of the first is lower: -10.63% for the first, -1.731% for the second.

Compared with `CC(=O)N1CCC(NC(=O)NCCCc2cn[nH]c2C)CC1`, `CC(=O)N1CCC(Cc2nccnc2-c2c(C)n[nH]c2C)C1` (stereo not given) is higher in “Percent Effect” value: -4.714% for the first, 110.3% for the second.

Going from `Cc1n[nH]c(C)c1CN1CCC(c2cc(C(C)C)n[nH]2)CC1` to `Cc1n[nH]c(C)c1-c1nccnc1CC1CCN(C(C)C)CC1`, the “Percent Effect” value rises from 7.572% to 127%.

First: Cc1n[nH]c(C)c1-c1nccnc1CC1CCN(S(C)(=O)=O)C1 (stereo not given)
Second: Cc1n[nH]c(C)c1-c1nccnc1CC1CCCN(C)C1 (stereo not given)
The “Percent Effect” value of the first is lower: 111.1% for the first, 113% for the second.

Going from `Cc1noc2ncc(C(=O)NCC3CCN(C(C)C)C3)cc12` (stereo not given) to `COCC(=O)N1CCC(Cc2nccnc2-c2c(C)n[nH]c2C)C1` (stereo not given), the “Percent Effect” value rises from -9.955% to 109.3%.

Compared with `CS(=O)(=O)N1Cc2nccn2CC(CN2CCCC2=O)C1` (stereo not given), `CN1CCCC(N2CCN(c3cc(C(F)(F)F)ccn3)CC2)C1` (stereo not given) is higher in “Percent Effect” value: -14.04% for the first, -11.03% for the second.

Going from `Cc1ccc(CN(Cc2ccccn2)C(=O)CCC2CCCN(C)C2)s1` (stereo not given) to `Cc1ccc(CN(C)C(=O)CN2CCCC2Cn2cccn2)o1` (stereo not given), the “Percent Effect” value rises from -9.083% to 15.96%.

First: CN1CCCCC1CCC(=O)NCCSc1cnn[nH]1 (stereo not given)
Second: CCn1nccc1CNC(=O)C1CCCC1
The “Percent Effect” value of the first is lower: -30.14% for the first, 10.33% for the second.

Compared with `CCOC(=O)C1CN(C(=O)COC)Cc2ncn(CC)c21` (stereo not given), `COCCNC(=O)Cn1cc2c(n1)c(C)nn2C` is higher in “Percent Effect” value: -5.507% for the first, 124.1% for the second.

First: CC1CCCCN1C(=O)Cn1cnc(C#N)n1 (stereo not given)
Second: CN(Cc1ccco1)C(=O)CN1CCCCC1Cn1cncn1 (stereo not given)
The “Percent Effect” value of the first is lower: -6.637% for the first, -0.1414% for the second.

First: Cc1nn(CCO)cc1CN1CCCC1c1nc2c(C)cccc2[nH]1 (stereo not given)
Second: Cc1ncc(CO)c(CN2CCCC2c2nc3c(C)cccc3[nH]2)c1O (stereo not given)
The “Percent Effect” value of the first is lower: -6.904% for the first, 7.788% for the second.

First: Cc1nn(C)cc1CN1CCCC1c1cccc(Nc2nccs2)n1 (stereo not given)
Second: Cc1nn(C)c(Cl)c1C1CCCN1Cc1cn2ccsc2n1 (stereo not given)
The “Percent Effect” value of the first is higher: 88.47% for the first, 41.71% for the second.

First: COc1c(C2CCCN2Cc2cn3ccsc3n2)c(C)nn1C (stereo not given)
Second: COCCNC(=O)N1CCOCC1c1c(C)nn(C)c1C (stereo not given)
The “Percent Effect” value of the first is higher: 3.624% for the first, -9.833% for the second.

First: CNS(=O)(=O)c1cccc(S(=O)(=O)Nc2ncc(C)s2)c1
Second: COCCCC(=O)NS(=O)(=O)c1ccc2c(c1)OCCCO2
The “Percent Effect” value of the first is higher: 2.588% for the first, -8.462% for the second.

First: Cc1nonc1NC(=O)C1SCCc2sccc21 (stereo not given)
Second: Cc1cnc(CNC(=O)CC2CCc3ccccc32)cn1 (stereo not given)
The “Percent Effect” value of the first is lower: -12.22% for the first, 1.8% for the second.

Going from `CCc1cnc(C)nc1NC(CC)c1cnn(C)c1` (stereo not given) to `CCn1nccc1CNC(=O)C(C)n1cc2c(n1)c(C)nn2C` (stereo not given), the “Percent Effect” value rises from -1.737% to 13.18%.

First: Cc1cccc(CN2CCCC3(CCN(CC(=O)N(C)C)C3=O)C2)n1.O=C(O)C(F)(F)F (stereo not given)
Second: Cc1cccc(CN2CCC3(CCCN(Cc4cnn(C)c4)C3)C2=O)n1 (stereo not given)
The “Percent Effect” value of the first is lower: -13.27% for the first, 94.18% for the second.

First: Cn1cc(CN2CCCC3(CCN(Cc4ccncc4)C3=O)C2)cn1 (stereo not given)
Second: O=C(CN1CCOC(Cn2cccn2)C1)Nc1ccncc1 (stereo not given)
The “Percent Effect” value of the first is higher: 102% for the first, -3.889% for the second.

First: CN(Cc1ccco1)C(=O)CN1CCOC(Cn2cncn2)C1 (stereo not given)
Second: Cc1ccc(CN(C)C(=O)CN2CCOC(Cn3cncn3)C2)o1 (stereo not given)
The “Percent Effect” value of the first is higher: 96.26% for the first, -4.818% for the second.

First: CN(Cc1ccco1)C(=O)CN1CCCC1Cn1cncn1 (stereo not given)
Second: CN(Cc1ccco1)C(=O)CN1CCCC1Cn1cccn1 (stereo not given)
The “Percent Effect” value of the first is higher: 107% for the first, -1.962% for the second.

First: CN(Cc1ccco1)C(=O)CN1CCCCC1Cn1cccn1 (stereo not given)
Second: CN(Cc1ccco1)C(=O)CN1CCOC(Cn2cccn2)C1 (stereo not given)
The “Percent Effect” value of the first is lower: 4.659% for the first, 126.4% for the second.

Going from `Cc1ccc(CN(C)C(=O)CN2CCOC(Cn3cccn3)C2)o1` (stereo not given) to `Cc1ccccc1CN(C)C(=O)CN1CCOC(Cn2cccn2)C1` (stereo not given), the “Percent Effect” value falls from 114.2% to 111%.

Compared with `Cc1ccc(CN(C)C(=O)CN2CCCCC2Cn2cncn2)o1` (stereo not given), `CN(Cc1ccc(F)cc1)C(=O)CN1CCOC(Cn2cccn2)C1` (stereo not given) is higher in “Percent Effect” value: -8.08% for the first, 121.8% for the second.

First: Cc1ccc(-c2nc(CN3CCOC(Cn4cccn4)C3)cs2)o1 (stereo not given)
Second: Cc1nnc(NC(=O)CN2CCOC(Cn3cccn3)C2)s1 (stereo not given)
The “Percent Effect” value of the first is higher: -10.9% for the first, -11.4% for the second.

Going from `Cc1ncsc1CN1C[C@@H]2COC[C@]2(COc2ccc(C#N)cn2)C1` to `Cc1nc(C)c(CNCC2CCCn3ccnc32)s1` (stereo not given), the “Percent Effect” value falls from -4.86% to -11.09%.

First: O=C(Nc1ncn(Cc2cccc(Br)c2)n1)C1CCC1
Second: CCC(=O)N1CCC(Cc2cc(Nc3ncccn3)ncn2)CC1
The “Percent Effect” value of the first is lower: 6.264% for the first, 93.47% for the second.

Going from `O=C(CN1CCOC(Cn2cccn2)C1)NCCc1ccc(F)cc1` (stereo not given) to `CN(CCc1cn[nH]c1)C(=O)CCc1ccc(Cl)cc1`, the “Percent Effect” value rises from -2.964% to 144.4%.

Going from `CCN(CCC(F)(F)F)C(=O)Nc1cccc(N2CCOCC2)c1` to `CC(C)(NCC(=O)NCCC#N)c1ccc2c(c1)OCCO2`, the “Percent Effect” value rises from -10.51% to 4.777%.

Compared with `CN1CCC(Cc2cc(Nc3ccccn3)ncn2)CC1`, `CN1CCC(Cc2cc(Nc3ncccn3)ncn2)CC1` is lower in “Percent Effect” value: 68.08% for the first, -2.002% for the second.

Compared with `CC1CCN(CC(O)CNc2ccccn2)CC1` (stereo not given), `C[C@H](O)CNc1cc(-c2ccccc2)ncn1` is higher in “Percent Effect” value: -1.4% for the first, 111.5% for the second.

Going from `N#CCCN(Cc1cccnc1)C(=O)c1ccn(-c2ccccc2)n1` to `N#CCCN(Cc1cccnc1)C(=O)c1cccc(-n2cnnn2)c1`, the “Percent Effect” value falls from 1.241% to -18.3%.

First: COc1ccc(/C=C/CN2C[C@H]3CC[C@@H]2CN(S(=O)(=O)N(C)C)C3)cc1
Second: Cc1ccc(C(C(=O)N(C)CCc2cn[nH]c2)N(C)C)cc1 (stereo not given)
The “Percent Effect” value of the first is higher: 13.82% for the first, 3.285% for the second.

Going from `C[C@H](O)CNC(=O)c1cnc(-c2ccccc2)nc1O` to `C[C@H](O)CNc1cc(-c2ccncc2)ncn1`, the “Percent Effect” value rises from -14.22% to 115%.

First: CC(C)c1cc(NCC(O)c2ccncc2)n2nccc2n1 (stereo not given)
Second: CCC(C)N(Cc1cccnc1)Cc1ccc2c(c1)OCCO2 (stereo not given)
The “Percent Effect” value of the first is lower: -8.35% for the first, 9.848% for the second.

Going from `CC(C)c1cc(NCC2(CO)CCCC2)ncn1` to `CC(C)Cc1ncc2c(n1)CN(c1cc(N)nc(N)n1)C2`, the “Percent Effect” value rises from 7.781% to 16.38%.

Compared with `O=C(c1ccno1)N1CCC2(CC(=O)N(c3ccc4c(c3)OCO4)C2)C1` (stereo not given), `c1cncc(CCc2nc(C3CC3)nn2-c2ccc3c(c2)OCCO3)c1` is higher in “Percent Effect” value: -9.598% for the first, -5.22% for the second.

Going from `Cc1ccc(C)c(C(O)Cn2cc(Cl)c(=O)[nH]c2=O)c1` (stereo not given) to `Cc1ccc(N(CCC#N)C(=O)CCc2cccnc2)cc1C`, the “Percent Effect” value rises from 3.012% to 98.05%.

Going from `COCCNC(=O)Cn1nc(C(C)C)c2cnn(C(C)(C)C)c2c1=O` to `COCCNC(=O)Cn1cc2c(n1)c(C)nn2C(C)C`, the “Percent Effect” value rises from -0.4126% to 92.82%.

Going from `COCCNC(=O)c1cnc(C)nc1C` to `COCCNC(=O)C(C)n1cc(Br)cn1` (stereo not given), the “Percent Effect” value rises from -12.85% to 8.857%.

Compared with `CCn1nccc1CNC(=O)Cn1cc2c(n1)c(C)nn2C(C)C`, `CN(CCc1cn[nH]c1)C(=O)C(c1ccc(F)cc1)N(C)C` (stereo not given) is lower in “Percent Effect” value: 116.7% for the first, -6.005% for the second.

First: CC(C)(C)c1noc(CCC(=O)N2CCNC(=O)C2)n1
Second: CC(=O)N1CCN(CCNc2snc(Cl)c2C#N)CC1
The “Percent Effect” value of the first is lower: -18.81% for the first, 4.799% for the second.

Compared with `COCCC(=O)N(CCC#N)c1ccc2c(c1)OCCO2`, `N#CCCN(C(=O)CCc1cccnc1)c1ccc2c(c1)OCCO2` is lower in “Percent Effect” value: 95.73% for the first, 88.06% for the second.

`N#CCCN(Cc1cccnc1)C(=O)Cc1ccc(-n2cnnn2)cc1` was tested, and the “Percent Effect” value was -0.659%.
